PubChem BioAssay (NCATS)
Inconclusive results are not listed. Active and inactive are the calls of the source. Calls come from the whole dose curve; as a rule, active = well fitted cell-killing curve with a large enough effect; inconclusive = small, poorly fitted or top-dose-only effect, or effect the other way; inactive = no such curve, though single readings can be large or run the other way.

Assay: Quantitative High-Throughput drug screen in 47 multiple myeloma cell lines against the NCATS MIPE library collection: UTMC2_PLB cell viability assay (AID 1919868); note: nearly all actives have a fitted effect of over 55% in size
Conditions: CellTiter-Glo ATP luminescence, 48 h; viability (% of DMSO control): at 45.8 µM (top of the series)
From the text: PI: Beverly A. Mock Ph.D.
Laboratory of Cancer Biology and Genetics,
Center for Cancer Research, National Cancer Institute,
National Institute of Health, Bethesda, Maryland
Drug resistance and disease progression are common in multiple myeloma (MM) patients, underscoring the need for new therapeutic combinations. […] We hypothesized that effective combinations would reduce MYC expression and enhance p16 activity. […] These preclinical data identify potentially useful drug combinations for evaluation in drug-resistant MM and reveal potential mechanisms of combined drug sensitivity.
Described herein is the primary MIPE qHTS used to cherrypick compounds. Validated compounds were then further tested for potential synergistic activiy.
[1] Peat TJ, Gaikwad SM, Dubois W, Gyabaah-Kessie N, Zhang S, Gorjifard S, Phyo Z, Andres M, Hughitt VK, Simpson RM, Miller MA, Girvin AT, Taylor A, Williams D, D'Antonio N, Zhang Y, Rajagopalan A, Flietner E, Wilson K, Zhang X, Shinn P, Klumpp-Thomas C, McKnight C, Itkin Z, Chen L, Kazandijian D, Zhang J, Michalowski AM, Simmons JK, Keats J, Thomas CJ, Mock BA. Drug combinations identified by high-throughput screening promote cell cycle transition and upregulate Smad pathways in myeloma. Cancer Lett. 2023 Aug 1;568:216284. doi: 10.1016/j.canlet.2023.216284. Epub 2023 Jun 24. PMID: 37356470; PMCID: PMC10408729.
SEQUENCE No. (e.g., 1, 2, 3, etc.); […] (e.g., Cells, Incubation, Reagent, etc.); VALUE and DESCRIPTION.
1; Cells; 5 uL; white, solid bottom 1536-well Greiner assay plate.
2; Compounds; 23 nL; Kalypsis pin tool (Wako USA) equipped with a 1536-well pin head to transfer to the assay plates.
3; Incubation; 48 hours; 37C incubation.
4; Reagent;5uL; CellTiter Glo (Promega).
5; Detector; 425V; Luminescence; Viewlux PerkinElmer.
NOTES (numbers refer to Sequence numbers above)
1. The cell-based screening methods employed in this study were like those previously published. Briefly, the corresponding myeloma cell lines were screened in 1,536-well plates with 500 cells, 5-uL per well for inhibition of cell viability (assessed by measuring ATP levels with CellTiterGlo).
2. NCATS MIPE 4.0 library of approved and investigational drugs were added using the Kalypsis pin tool. Wells treated with DMSO only for 100% viability and media only for 0% viability were used as controls.
3. The assay plates were covered and incubated for 48 hours in a 37C, 5% CO2 incubator with controlled humidity.
4. After 48 hours, CellTilter-GloTM luminescent substrate mix (Promega) reagent was added to the assay plate and plates we incubated for 5 min at room temperature.
5. Signal was measured as median relative luminescence units on a ViewLux (PerkinElmer) multiplate reader.
[1] Heske CM, Davis MI, Baumgart JT, Wilson K, Gormally MV, Chen L, Zhang X, Ceribelli M, Duveau DY, Guha R, Ferrer M, Arnaldez FI, Ji J, Tran HL, Zhang Y, Mendoza A, Helman LJ, Thomas CJ. Matrix Screen Identifies Synergistic Combination of PARP Inhibitors and Nicotinamide Phosphoribosyltransferase (NAMPT) Inhibitors in Ewing Sarcoma. Clin Cancer Res. 2017 Dec 1;23(23):7301-7311. doi: 10.1158/1078-0432.CCR-17-1121. Epub 2017 Sep 12. PMID: 28899971; PMCID: PMC6636827.
Potency is the fitted concentration of half-maximal effect.

| SMILES | Potency |
| --- | --- |
| CC[C@H](C=C[C@@H](C)[C@H]1CC[C@H]2[C@@H]3CC=C4C[C@@H](O)CC[C@]4(C)[C@@H]3CC[C@]12C)C(C)C | inactive |
| CC(C)C[C@@H](C(=O)N[C@H](C(=O)OC1CCCC1)c1ccccc1)[C@H](O)C(=O)NO | 16.6 µM (active) |
| CNC1CCC(N(Cc2cccc(-c3ccncc3)c2)C(=O)c2sc3ccccc3c2Cl)CC1 (stereo not given) | 10.5 µM (active) |
| CCN1C[C@H](C)n2c(c(O)c3c(=O)n(Cc4ccc(F)c(Cl)c4)nc(C(=O)NC)c32)C1=O | inactive |
| O=C1Nc2ccc(I)cc2C1=Cc1cc(Br)c(O)c(Br)c1 | 14.8 µM (active) |
| C=CC[N+]1([C@H]2C[C@H]3[C@@H]4CC[C@H]5C[C@H](O)[C@@H](N6CCOCC6)C[C@]5(C)[C@@H]4CC[C@]3(C)[C@H]2OC(C)=O)CCCC1 | inactive |
| COc1cc(Cl)cn2c(-c3cccc(NC4CNC4)n3)cnc12 | 20.9 µM (active) |
| O=C(Nc1cccc(Cl)c1)Nc1ncc(CCNc2ncnc3ccsc23)s1 | 0.372 µM (active) |
| C[C@H](c1ccc(F)cc1CCCC(=O)O)N(c1cc(F)ccc1F)S(=O)(=O)c1ccc(Cl)cc1 | 14.8 µM (active) |
| CN1CCC(COc2cnc(-c3cccc(Cn4nc(-c5cccc(C#N)c5)ccc4=O)c3)nc2)CC1 | 0.526 µM (active) |
| CS(=O)(=O)c1ccc(C2=C(c3ccccc3)C(=O)OC2)cc1 | inactive |
| CC(C)CN(C[C@@H](O)[C@H](Cc1ccccc1)NC(=O)O[C@H]1CO[C@H]2OCC[C@H]21)S(=O)(=O)c1ccc(N)cc1 | 13.2 µM (active) |
| C[C@H](CCC(=O)O)[C@H]1CC[C@H]2[C@H]3[C@@H](CC[C@]12C)[C@@]1(C)CC[C@@H](O)C[C@H]1C[C@@H]3O | inactive |
| CN[C@@H]1CN(c2ccc3c(=O)c(C(=O)O)cn(-c4nccs4)c3n2)C[C@@H]1OC | 1.29 µM (active) |
| NC1(C(=O)N[C@@H](CCO)c2ccc(Cl)cc2)CCN(c2ncnc3[nH]ccc23)CC1 | 0.235 µM (active) |
| FC(F)(F)c1ccc(C=Cc2nc(COc3ccc(CCCCn4ccnn4)cc3)co2)cc1 | 0.0833 µM (active) |
| CC[C@H](CC#N)OC(=O)N[C@@H](C)c1cccc(NC(=O)Nc2ccc(-c3cnco3)c(OC)c2)c1 | 1.18 µM (active) |
| COc1cc2nccc(Oc3ccc(NC(=O)Nc4ccc(F)cc4F)c(F)c3)c2cc1OC | inactive |
| CO[C@H]1C=CO[C@@]2(C)Oc3c(C)c(O)c4c(O)c(c(C=NN5CCN(C)CC5)c(O)c4c3C2=O)NC(=O)C(C)=CC=C[C@H](C)[C@H](O)[C@@H](C)[C@@H](O)[C@@H](C)[C@H](OC(C)=O)[C@H]1C | inactive |
| Nc1ccn([C@@H]2O[C@H](CO)[C@@H](O)[C@H]2O)c(=O)n1 | 0.001 µM (active) |

| SMILES | Potency |
| --- | --- |
| Cn1cnc(-c2cc3nccc(Oc4ccc(NC(=S)NC(=O)Cc5ccccc5)cc4F)c3s2)c1 | 0.132 µM (active) |
| Cc1ccc(S(=O)(=O)OCC(=O)Nc2ccc(C(=O)O)c(O)c2)cc1 | 9.35 µM (active) |
| COc1ccc(-c2cc3nccn3c(Nc3ncccc3C(N)=O)n2)cc1OC | 1.18 µM (active) |
| Cc1cnc(Nc2cccc(CN3CCOCC3)c2)nc1Nc1cccc(S(=O)(=O)NC(C)(C)C)c1 | 1.18 µM (active) |
| CN(C)CCOc1cc(-c2cn[nH]c2)ccc1NC(=O)C1COc2ccccc2O1 (stereo not given) | 6.62 µM (active) |
| CCC(=O)NCC[C@@H]1CCc2ccc3c(c21)CCO3 | inactive |
| N#Cc1c(N(CC(=O)O)CC(=O)O)sc(C(=O)O)c1CC(=O)O | 23.5 µM (active) |
| C[C@@]1(c2cc(-c3cncnc3)c(F)cc2F)CCSC(N)=N1 | inactive |
| CON(C)C(=O)N1N=C(c2cc(F)ccc2F)S[C@]1(CCCN)c1ccccc1 | inactive |
| OC1CCC(Nc2ncc3nc(Nc4c(F)cc(F)cc4F)n([C@@H]4CCOC4)c3n2)CC1 (stereo not given in full) | inactive |
| CC[C@H]1OC(=O)[C@H](C)[C@@H](O[C@H]2C[C@@](C)(OC)[C@@H](O)[C@H](C)O2)[C@H](C)[C@@H](O[C@@H]2O[C@H](C)C[C@H](N(C)C)[C@H]2O)[C@](C)(O)C[C@H](C)C(=NOCOCCOC)[C@H](C)[C@@H](O)[C@]1(C)O | inactive |
| CC1(C)C(N(O)C(=O)Nc2ccc(Cl)cc2)N(c2ccc(Cl)cc2)C(=O)N1CC(=O)NN=CC=Cc1ccc([N+](=O)[O-])o1 (stereo not given) | 13.2 µM (active) |
| O=C(Nc1cccc2c(=O)cc(-c3nn[nH]n3)oc12)c1ccc(OCCCCc2ccccc2)cc1 | 14.8 µM (active) |
| Cc1cccc(-c2[nH]c(C(C)(C)C)nc2-c2ccc3c(c2)OCO3)n1 | 0.743 µM (active) |
| CN1C(=O)C(Cc2c[nH]c3ccccc23)NC1=S (stereo not given) | 2.96 µM (active) |
| NC(N)=Nc1nc(CSCCC(N)=NS(N)(=O)=O)cs1 | 9.35 µM (active) |
| Clc1ccc(C2(c3ccc(-c4cn[nH]c4)cc3)CCNCC2)cc1 | 0.148 µM (active) |
| COc1cccc(OC)c1-c1cc(C(=O)NC2(C(=O)O)C3CC4CC(C3)CC2C4)nn1-c1ccnc2cc(Cl)ccc12 (stereo not given) | inactive |
| CCN(CC)CCCCNc1nc2cc(Cl)c(Cl)cc2nc1-c1ccc(-c2cccs2)s1 | 9.35 µM (active) |
| NS(=O)(=O)c1ccc(Nc2nc(OCC3CCCCC3)c3[nH]cnc3n2)cc1 | 11.8 µM (active) |
